Assay results as given in PubChem BioAssay AID1025 (Sanford-Burnham Center for Chemical Genomics, 2008).
In all, about 96,000 compounds went through this assay and fewer than 10 were called active.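 How the source made its calls: active means activation factor of at least 2 at 5 µM in the primary screen; inactive means the rest.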 Only a sample is shown.

Each molecule was assayed against Cytochrome P450 2C19 (Homo sapiens) (UniProt P33261) (assay: human CYP2C19 activators, primary screen, biochemical, luminescence (AID 1025;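 further: 0 = wells with 2.5 mM tranylcypromine and 1 = vehicle-only wells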)). Conditions: recombinant CYP2C19, luciferin-H EGE luminescence; at 5 µM; hits give high values; 0 = fully inhibited enzyme, 1 = untreated enzyme.
Chain of Cytochrome P450 2C19 (Homo sapiens) (P33261 whole entry, looked up): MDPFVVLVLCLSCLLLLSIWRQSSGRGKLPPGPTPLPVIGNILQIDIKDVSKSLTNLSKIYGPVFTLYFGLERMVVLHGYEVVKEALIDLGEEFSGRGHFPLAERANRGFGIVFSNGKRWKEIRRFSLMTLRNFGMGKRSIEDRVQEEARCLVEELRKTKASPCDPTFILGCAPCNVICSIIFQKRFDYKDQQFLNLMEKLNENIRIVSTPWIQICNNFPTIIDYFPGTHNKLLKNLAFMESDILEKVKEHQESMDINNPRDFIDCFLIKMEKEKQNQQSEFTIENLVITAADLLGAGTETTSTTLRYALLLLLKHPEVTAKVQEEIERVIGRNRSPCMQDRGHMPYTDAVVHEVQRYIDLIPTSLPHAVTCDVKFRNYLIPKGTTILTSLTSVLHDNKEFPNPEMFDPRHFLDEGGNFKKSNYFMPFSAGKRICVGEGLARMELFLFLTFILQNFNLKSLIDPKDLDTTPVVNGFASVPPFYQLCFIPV
In the case of `CCc1ccc(CNC(=O)C2CCCN(c3nc4ccccc4o3)C2)cc1` (stereo not drawn), the activation factor is reported as 0.3 (inactive). `CCn1cc(C(=O)N/N=C(/C)c2ccc(F)cc2)c(=O)c2cc(F)c(N3CCCC3)cc21` was tested, and the activation factor was 0.6 (inactive). In the case of `O=C(Nc1cccc(-c2nc3ncccc3o2)c1)c1ccco1`, the activation factor is reported as 0.9 (inactive). In the case of `COc1ccccc1NC(=O)[C@H](COCc1ccccc1)NC(=O)OC(C)(C)C`, the activation factor is reported as 0.5 (inactive). In the case of `CN=C1SC(CC(=O)Nc2ccc(C(=O)O)cc2)C(=O)N1C` (stereo not drawn), the activation factor is reported as 1 (inactive). `O=C(c1ccco1)N1CCN(C(=O)C2CCCN(S(=O)(=O)c3cccc4nsnc34)C2)CC1` (stereo not drawn) was tested, and the activation factor was 1 (inactive). With `COc1ccc(NC(=O)Cn2c(-c3ccc(OC)cc3)cn(-c3ccc(C)cc3)c2=O)cc1` the activation factor was 1 (inactive). In the case of `O=C(N/N=C/c1ccc(O)cc1)/C(=C/c1ccc([N+](=O)[O-])cc1)NC(=O)c1ccccc1`, the activation factor is reported as 0.9 (inactive). In the case of `CSc1ccc(C#N)cc1NC(=O)c1cccc(Cl)c1`, the activation factor is reported as 0.8 (inactive). For `Cc1ccc(S(=O)(=O)N(CC(=O)NCCSC2CCCCC2)c2ccccc2F)cc1`, the activation factor was 1 (inactive). With `CC(c1ccco1)N(C(=O)COc1ccccc1[N+](=O)[O-])c1ccccn1` (stereo not drawn) the activation factor was 0.6 (inactive). With `C=CCn1c(SCC(=O)NCc2ccccc2)nnc1-c1cc(Br)ccc1O` the activation factor was 0.1 (inactive). With `O=C(Nc1nccs1)c1cc(S(=O)(=O)N2CCOCC2)c(Cl)cc1Cl` the activation factor was 0.9 (inactive). In the case of `CC(C)CCOc1ccc(C(=O)C[N+]2(C)CCOCC2)cc1`, the activation factor is reported as 0.9 (inactive). For `O=C(N/N=C/C=C/c1ccccc1)C1CC1(c1ccccc1)c1ccccc1` (stereo not drawn), the activation factor was 1.2 (inactive). `COCCNC(=O)COc1ccccc1C` was tested, and the activation factor was 1 (inactive). For `COc1ccccc1NC(=O)COc1ccc(C(=O)OCC(=O)N(C(C)C)C(C)C)cc1OC`, the activation factor was 0.4 (inactive). `CCCN1Cc2cccc(C(=O)Nc3ccc(S(=O)(=O)N4CCCCCC4)cc3)c2C1=O` was tested, and the activation factor was 0.8 (inactive). `Cc1cccc(C)c1-n1c(C)cc(/C=C2\C(=O)NN(c3ccccc3)C2=O)c1C` was tested, and the activation factor was 0.6 (inactive). With `Cc1ccc(SCCC(=O)OCC(=O)Nc2ncc(Cl)cc2Cl)cc1` the activation factor was 0.8 (inactive). For `COc1ccc(NCc2nnc(SCc3ccccc3)n2-c2ccc(OC)cc2)cc1`, the activation factor was 0.1 (inactive). In the case of `COc1ccc(-c2cc3nc(C)c(CCC(=O)NC(C)CCc4ccco4)c(C)n3n2)c(OC)c1` (stereo not drawn), the activation factor is reported as 0.7 (inactive). For `O=C(COc1cc(Cl)c(Cl)cc1Cl)NC(=O)NC1CCCC1`, the activation factor was 1.1 (inactive). `CCCCCN1CC(O)=C(c2nc(-c3ccc(Cl)cc3)cs2)C1=N` was tested, and the activation factor was 0.9 (inactive). For `Cc1ccc(-n2c(SCC(=O)NCc3ccc4c(c3)OCO4)nnc2-c2cccnc2)c(C)c1`, the activation factor was 0.7 (inactive). For `CCCCNC(=O)CSc1nc2ccc(NC(=O)CSc3nnc(COc4ccccc4C)n3C)cc2s1`, the activation factor was 0.8 (inactive). `CSc1nc2ccccc2cc1/C=C(\C#N)c1ccc(Cl)cc1Cl` was tested, and the activation factor was 0.9 (inactive). For `Cc1nnc(SCC(=O)Nc2ncc3c(n2)CC(C)(C)CC3=O)s1`, the activation factor was 1 (inactive). For `O=C(Nc1ccc2c(c1)OCCO2)C(c1ccc(F)cc1)N1CCCCC1` (stereo not drawn), the activation factor was 0.4 (inactive). For `COc1cc(C2C(C(=O)OCCC#N)=C(C)NC3=C2S(=O)(=O)c2ccccc23)cc(OC)c1OC` (stereo not drawn), the activation factor was 0.8 (inactive). With `CCCCN1C(=O)CC(N2CCOCC2)C1=O` (stereo not drawn) the activation factor was 1 (inactive). For `O=c1c2ccccc2nc2n1C1(CCCCC1)Cc1ccccc1-2`, the activation factor was 0.3 (inactive). In the case of `Cc1ccc(OCc2nnc(NC(=O)OCC(C)C)s2)cc1`, the activation factor is reported as 0.9 (inactive). With `Cc1csc(=NC(=O)c2ccccc2)n1CCO` the activation factor was 0.5 (inactive). With `CSC1=N/C(=C\c2ccc3c(c2)OCO3)C(=O)S1` the activation factor was 1 (inactive). In the case of `CC(C)(C)c1cc2cccnc2n1Cc1cccc(F)c1`, the activation factor is reported as 0.9 (inactive). With `CCNC(=S)Nc1cccc(Cl)c1C` the activation factor was 0.5 (inactive). In the case of `CN1CCN(c2ccc([N+](=O)[O-])c(Sc3nc4ccccc4[nH]3)c2)CC1`, the activation factor is reported as 0.7 (inactive). For `CC/C(C)=N/Nc1nc2sc3c(c2c(=O)[nH]1)CC(C)(C)OC3`, the activation factor was 0.6 (inactive). With `CCC(=O)Nc1ccc(C(=O)Nc2cccc(OC)c2)cc1` the activation factor was 1 (inactive). With `C=CCn1c(SCC(=O)c2c(N)n(C)c(=O)n(C)c2=O)nc2sc(CC)cc2c1=O` the activation factor was 1 (inactive). For `COc1ccc(-c2nc3ccccc3n2CCC(C)C)cc1OC`, the activation factor was 0.4 (inactive). In the case of `CC(C)Oc1ccc(C(=O)NC(C)(C)CO)cc1`, the activation factor is reported as 1 (inactive). With `COc1ccc(C(=O)Nc2ncc3c(n2)-c2ccccc2CC3)cc1` the activation factor was 0.9 (inactive). In the case of `O=C(Nc1cccc2ccccc12)c1onc2c1CCCC2`, the activation factor is reported as 0.9 (inactive). `FC(F)(F)c1ccc2nnc(-c3c(Cl)cccc3Cl)n2c1` was tested, and the activation factor was 0.7 (inactive). `Cc1cc(C(=O)OCC(=O)Nc2ccc(F)c(F)c2)c(C)o1` was tested, and the activation factor was 0.1 (inactive). In the case of `Cc1nnc(SCC(=O)NC(=O)NC2CCCC2)n1N`, the activation factor is reported as 1 (inactive). In the case of `Cc1ccc(-c2csc(N(Cc3ccco3)C(=O)c3cccs3)n2)cc1`, the activation factor is reported as 0.3 (inactive). `O=C(c1ccccc1Oc1ccccc1)N1CCN(c2ccc(F)cc2)CC1` was tested, and the activation factor was 0.1 (inactive). `O=C1N=C(N2CCCC2)S/C1=C\c1cccc(Br)c1` was tested, and the activation factor was 0.4 (inactive). With `Cc1noc(C)c1COC(=O)c1cc2ccccc2cc1O` the activation factor was 0.1 (inactive). With `Cc1nnc(OCC(=O)NCCC2=CCCCC2)c2ccccc12` the activation factor was 0.4 (inactive). For `CCOCCCNC(=O)C(NC(=O)CNC(=O)c1ccccc1)c1ccc(C)cc1` (stereo not drawn), the activation factor was 1.1 (inactive). With `Nn1c(SCC(=O)NC2CCCC2)nnc1-c1ccccc1F` the activation factor was 0.8 (inactive). For `CCN(CC)Cc1csc2ccc(Br)cc12`, the activation factor was 0.9 (inactive). For `CN(C)c1ccc(CNC2C3CC4CC(C3)CC2C4)cc1` (stereo not drawn), the activation factor was 0.2 (inactive). For `FC(F)(F)c1cccc(-c2cc3ccccc3nc2N2CCCC2)c1`, the activation factor was 0.8 (inactive). In the case of `COc1ccc2[nH]c(=O)c(CNc3ccc(C)c(C)c3)cc2c1`, the activation factor is reported as 0.8 (inactive). For `Cn1nc(C(F)(F)F)c(C(=O)Nc2cccc(C(F)(F)F)c2)c1SCc1ccc(Cl)cc1`, the activation factor was 0.1 (inactive). For `Cc1ccc(/C=N\n2c(-c3ccccc3)n[nH]c2=S)s1`, the activation factor was 1 (inactive). With `CCCCCCOc1ccc(OC(=O)c2cccnc2)cc1` the activation factor was 0.8 (inactive). In the case of `O=S(=O)(c1cnccc1N1CCN(/N=C/c2ccc(Br)cc2)CC1)N1CCCCC1`, the activation factor is reported as 1.1 (inactive). `CCC(C)NC(=O)c1c(N)n(/N=C/c2cccs2)c2nc3ccccc3nc12` (stereo not drawn) was tested, and the activation factor was 0.9 (inactive). `Cc1ccc(C(=O)N2CCN(C(=O)N3CCOCC3)CC2)cc1` was tested, and the activation factor was 0.9 (inactive). For `Cc1cccc(NC(=O)/C(=C\c2ccco2)NC(=O)c2ccccc2)c1`, the activation factor was 0.9 (inactive). `CC(C)Oc1ccc(CCc2n[nH]c(=S)n2Cc2ccccc2)cc1` was tested, and the activation factor was 0.8 (inactive). In the case of `CCOC(=O)/C(=C\c1ccc([N+](=O)[O-])cc1)C(=O)c1cc(C(C)=O)c(Nc2ccccc2)s1`, the activation factor is reported as 0.4 (inactive). For `CCOc1cccc(SCc2noc(C(=O)NC(C)C)c2C(=O)O)c1`, the activation factor was 0.9 (inactive). In the case of `Cc1cccc(C(=O)NCCCN2CCCC2=O)c1`, the activation factor is reported as 0.8 (inactive). In the case of `COc1ccc(C(=O)NNC(=O)c2cnccn2)cc1[N+](=O)[O-]`, the activation factor is reported as 0.9 (inactive). For `Cc1cc(=O)[nH]c(SCc2cccc(F)c2)n1`, the activation factor was 0.9 (inactive). `COc1ccc(NC(=O)/C(Cl)=C(/Cl)S(=O)Cc2ccc(C)cc2)cn1` (stereo not drawn) was tested, and the activation factor was 0.7 (inactive). With `COc1ccc(/C=C2\CCCC3C2=NN(C(=O)c2scnc2C)C3c2ccc(OC)cc2)cc1` (stereo not drawn) the activation factor was 0.7 (inactive). With `Cc1ccccc1-n1nc(C)c2cc(C(=O)NC3CC3)sc21` the activation factor was 0.4 (inactive). With `Cc1onc(-c2c(Cl)cccc2Cl)c1C(=O)c1c[nH]c(C(=O)NC2CC2)c1` the activation factor was 1 (inactive). With `Cc1cccc(C(=O)Nc2ccc(C(=O)/C=C/c3cccs3)cc2)c1` the activation factor was 1 (inactive). For `CCOc1ccc(S(=O)(=O)NCCSc2ccccc2)cc1`, the activation factor was 0 (inactive). `CN(C)S(=O)(=O)c1ccc(N2CCCC2)c(C(=O)NCc2ccccc2)c1` was tested, and the activation factor was 0.4 (inactive). In the case of `COc1ccc(C(=O)Nc2nc(-c3ccc(OC)cc3)c(-c3ccc([N+](=O)[O-])cc3)s2)cc1`, the activation factor is reported as 0.9 (inactive). In the case of `Cc1nn(Cc2ccccc2Cl)c(C)c1NC(=O)Cn1nc([N+](=O)[O-])c(Cl)c1C`, the activation factor is reported as 1 (inactive). For `COC(=O)Nc1sc2nc(C)cc(C)c2c1-n1cccc1`, the activation factor was 0.8 (inactive). With `CCCc1nnc(NC(=O)c2cccs2)s1` the activation factor was 0.9 (inactive). With `O=C1Nc2ccc(Br)cc2/C1=N/N=C/C1=C(N2CCOCC2)C(=C\c2ccccc2)/CC1` the activation factor was 1 (inactive). `O=C(N/N=C\c1cccc(Br)c1)c1ccccc1-n1cccc1` was tested, and the activation factor was 0.3 (inactive). For `CC(=O)N1Cc2ccccc2CC1C(=O)O` (stereo not drawn), the activation factor was 1.2 (inactive). `O=C(c1cccc(N2CCCC2=O)c1)N1CCOCC1` was tested, and the activation factor was 1.1 (inactive). For `Cc1nn(CCOc2ccccc2)c(=O)n1-c1ccccc1F`, the activation factor was 0.5 (inactive). In the case of `O=C(NCc1ccccc1)[C@@H]1CSC2c3ccccc3C(=O)N21` (stereo partly drawn), the activation factor is reported as 0.2 (inactive). With `N=c1ccn(CC(=O)NC(N)=O)c2ccccc12` the activation factor was 1.1 (inactive). With `CCC(=O)c1c[nH]c(C(=O)NCC2CCCO2)c1` (stereo not drawn) the activation factor was 1 (inactive). In the case of `COc1ccc(Nc2nc(Cl)nc(NCc3ccco3)n2)cc1`, the activation factor is reported as 1 (inactive). With `CN(C)/C=C/C(=O)c1ccccc1F` the activation factor was 1.1 (inactive). For `C=CCn1c(Cn2nnc3ccccc32)nnc1SCC(=O)N/N=C/c1cc(Br)cc(OC)c1O`, the activation factor was 0.8 (inactive). In the case of `COC(=O)CCSc1cc([N+](=O)[O-])cc2c1c(C1OCCS1)nn2-c1ccccc1` (stereo not drawn), the activation factor is reported as 0.9 (inactive). In the case of `NC(=O)c1nsc(C(=O)N(CC(=O)NCc2ccc(F)cc2)Cc2ccco2)c1N`, the activation factor is reported as 0.8 (inactive). With `CCNC(=O)NC(=O)C(C)OC(=O)c1cc(S(=O)(=O)N2CCCCCC2)ccc1OC` (stereo not drawn) the activation factor was 0.3 (inactive). For `CCOC(=O)c1c(-c2ccccc2)csc1NC(=S)NC(=O)c1ccccc1`, the activation factor was 1.1 (inactive).
